Experimental data taken from PubChem BioAssay.
Activity calls are given as the source filed them. Unless noted, no rule for the calls is given here.

Assays:
[1] = anti-His antibody binders, primary screen, artefact control for SMM control protein annotation, biochemical, small-molecule microarray, 635 nm fluorescence (AID 1128); conditions: anti-His Alexa647 antibody binding, higher = more signal;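 also: score merges feature fluorescence with signal-to-noise for each printed compound spot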
[2] = tested on: Human papillomavirus type 1a E7 protein (residues 1-88); assay: HPV1a E7 small-molecule binders, primary screen, biochemical, small-molecule microarray, residues 1-88, 635 nm (AID 1129); conditions: small-molecule microarray binding, fluorescence 635 nm; higher = more signal
[3] = biological target: Focal adhesion kinase 1 (Homo sapiens) (UniProt Q05397); assay: small-molecule microarray binders of FAK, primary screen, biochemical, 635/667 nm fluorescence, BSA, DTT (AID 1130); conditions: PTK2 binding, 635 nm fluorescence, higher = more signal;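 also: composite of spot emission at 667 nm and signal to noise over triplicate slides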
Chain of Focal adhesion kinase 1 (Homo sapiens) (Q05397 whole entry, looked up): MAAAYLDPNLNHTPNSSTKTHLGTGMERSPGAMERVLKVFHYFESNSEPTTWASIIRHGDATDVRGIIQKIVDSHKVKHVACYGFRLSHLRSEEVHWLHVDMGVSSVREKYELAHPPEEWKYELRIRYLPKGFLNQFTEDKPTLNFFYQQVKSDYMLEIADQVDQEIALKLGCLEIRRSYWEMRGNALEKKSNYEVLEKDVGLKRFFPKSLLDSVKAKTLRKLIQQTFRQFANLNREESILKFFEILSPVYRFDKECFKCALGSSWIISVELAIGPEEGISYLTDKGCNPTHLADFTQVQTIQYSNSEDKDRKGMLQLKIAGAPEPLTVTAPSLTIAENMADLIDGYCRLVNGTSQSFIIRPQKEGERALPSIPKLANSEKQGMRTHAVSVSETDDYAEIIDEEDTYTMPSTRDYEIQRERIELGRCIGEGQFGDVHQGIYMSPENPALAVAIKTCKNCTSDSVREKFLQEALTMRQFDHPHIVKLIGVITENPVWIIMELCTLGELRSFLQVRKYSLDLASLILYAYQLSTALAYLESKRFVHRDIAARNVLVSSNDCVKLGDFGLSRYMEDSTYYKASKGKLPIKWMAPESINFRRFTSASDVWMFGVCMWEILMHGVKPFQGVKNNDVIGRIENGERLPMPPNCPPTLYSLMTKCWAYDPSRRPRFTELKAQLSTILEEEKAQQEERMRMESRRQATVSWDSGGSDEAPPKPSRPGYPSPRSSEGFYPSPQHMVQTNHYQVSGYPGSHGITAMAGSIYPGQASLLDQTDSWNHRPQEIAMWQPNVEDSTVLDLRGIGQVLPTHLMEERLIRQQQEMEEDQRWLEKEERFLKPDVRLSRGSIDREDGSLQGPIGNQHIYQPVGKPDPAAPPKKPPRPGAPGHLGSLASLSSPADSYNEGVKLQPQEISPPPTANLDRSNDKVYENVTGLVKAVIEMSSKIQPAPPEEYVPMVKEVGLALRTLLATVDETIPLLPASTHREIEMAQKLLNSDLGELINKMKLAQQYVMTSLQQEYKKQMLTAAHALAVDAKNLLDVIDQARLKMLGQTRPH

[4] = tested on: Fibrinogen (Alexa647-labelled); assay: fibrinogen binders on compound microarrays, profiling panel, artefact control for SMM control-protein annotation, biochemical, small-molecule microarray, 635/667 nm fluorescence (AID 1131); conditions: fibrinogen-A647 binding fluorescence, higher = more signal;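 also: z-score merges 667 nm fluorescence with per-spot signal-to-noise over triplicate slides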
[5] = biological target: Follistatin (Homo sapiens) (UniProt P19883); assay: follistatin binders on small-molecule microarrays, primary screen, biochemical, small-molecule microarray, 635/667 nm fluorescence (AID 1132); conditions: FST binding, 635 nm fluorescence, higher = more signal
Chain of Follistatin (Homo sapiens) (P19883 whole entry, looked up): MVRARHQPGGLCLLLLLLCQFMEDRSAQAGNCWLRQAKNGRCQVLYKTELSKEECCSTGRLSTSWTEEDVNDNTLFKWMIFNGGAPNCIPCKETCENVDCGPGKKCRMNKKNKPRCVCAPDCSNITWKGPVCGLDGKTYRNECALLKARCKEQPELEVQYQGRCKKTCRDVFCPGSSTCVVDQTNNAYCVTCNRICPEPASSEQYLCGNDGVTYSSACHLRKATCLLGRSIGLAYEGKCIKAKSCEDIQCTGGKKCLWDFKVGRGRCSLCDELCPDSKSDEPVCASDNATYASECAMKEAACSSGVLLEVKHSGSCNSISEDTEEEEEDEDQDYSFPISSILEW

[6] = biological target: Fibroblast growth factor 2 (Homo sapiens) (UniProt P09038); assay: FGF2 binders on small-molecule microarrays, primary screen, biochemical, small-molecule microarray, 635/667 nm fluorescence (AID 1133); conditions: small-molecule microarray binding, FGF2, fluorescence 635/667; higher = more signal
Chain of Fibroblast growth factor 2 (Homo sapiens) (P09038 whole entry, looked up): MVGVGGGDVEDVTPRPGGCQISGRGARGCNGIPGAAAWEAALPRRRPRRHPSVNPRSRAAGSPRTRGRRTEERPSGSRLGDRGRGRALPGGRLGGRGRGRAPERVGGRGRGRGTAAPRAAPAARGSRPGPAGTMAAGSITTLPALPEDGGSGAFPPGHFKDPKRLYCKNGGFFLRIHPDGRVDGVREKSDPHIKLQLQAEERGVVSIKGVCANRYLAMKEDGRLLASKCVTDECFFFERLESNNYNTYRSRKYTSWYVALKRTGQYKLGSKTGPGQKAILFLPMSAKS

[7] = mitochondrial membrane potential change in A549 cells, profiling panel, cell-based, JC-1 fluorescence, basal, 24 h, 100 nL (AID 1138); conditions: higher = more signal;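 also: A549 lung adenocarcinoma cells under basal conditions with no added stimulus; test concentration not given here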
[8] = tested on: Lefty1; assay: Lefty1 binders on small-molecule microarrays, primary screen, biochemical, small-molecule microarray, 635/667 nm fluorescence (AID 1139); conditions: small-molecule microarray binding, fluorescence 635/667; higher = more signal
[9] = tested on: wheat germ agglutinin (Triticum aestivum), Alexa647-labelled; assay: wheat germ agglutinin binders on compound microarrays, profiling panel, artefact control for SMM control-protein annotation, biochemical, small-molecule microarray, 635/667 nm fluorescence (AID 1140); conditions: WGA-A647 binding, 635 nm fluorescence, higher = more signal;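 also: score merges 667 nm feature emission with signal to noise over triplicate slides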
[10] = biological target: Luciferin 4-monooxygenase (Photinus pyralis) (UniProt P08659); assay: firefly luciferase enzyme inhibitors, primary screen, biochemical, luminescence, purified enzyme, 2006 set (AID 1141); conditions: SteadyGlo luminescence, 30 min, higher = more signal, called active from +8 up or from −8 down;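 also: cell-free assay with purified firefly luciferase at 100 ng per well in PBS; test concentration not given here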
Chain of Luciferin 4-monooxygenase (Photinus pyralis) (P08659 whole entry, looked up): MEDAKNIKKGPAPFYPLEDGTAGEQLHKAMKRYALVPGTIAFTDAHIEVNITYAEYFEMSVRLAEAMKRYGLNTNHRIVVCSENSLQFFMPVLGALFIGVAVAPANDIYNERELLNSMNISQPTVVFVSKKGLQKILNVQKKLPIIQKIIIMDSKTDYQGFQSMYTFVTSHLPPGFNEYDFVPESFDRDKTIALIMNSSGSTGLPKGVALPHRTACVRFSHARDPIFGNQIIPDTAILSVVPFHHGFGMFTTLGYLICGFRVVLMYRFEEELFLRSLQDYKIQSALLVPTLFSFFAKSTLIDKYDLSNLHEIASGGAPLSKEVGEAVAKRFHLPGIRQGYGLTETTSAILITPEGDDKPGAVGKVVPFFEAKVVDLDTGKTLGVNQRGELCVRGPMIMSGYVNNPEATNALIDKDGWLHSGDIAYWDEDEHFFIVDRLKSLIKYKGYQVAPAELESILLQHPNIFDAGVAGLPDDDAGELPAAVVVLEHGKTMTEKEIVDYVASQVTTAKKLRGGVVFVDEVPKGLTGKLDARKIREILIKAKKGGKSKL

[11] = tested on: Wnt5a (protein binding on small-molecule microarray); assay: Wnt5a binders on small-molecule microarray, primary screen, biophysical, 635/667 nm fluorescence (AID 1142); conditions: 635 nm fluorescence, higher = more signal;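 also: fluorescence read at 667 nm with signal to noise per printed feature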
[12] = cell viability in Huh7 cells, primary screen, cytotoxicity control for HCV replication inhibitor project, CellTiter-Glo luminescence, basal, 48 h (AID 1143); conditions: Huh7 HCV replicon, higher = more signal, called active from +8 up or from −8 down;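 also: Huh7 hepatoma cells carrying a hepatitis C replication reporter with no stimulus; test concentration not given here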
[13] = P. aeruginosa biofilm formation inhibitors, primary screen, PAO1 strain, BacTiter-Glo luminescence, LB-PBS (AID 1144); conditions: 12 h, higher = more signal
[14] = CREB reporter modulators without forskolin, primary screen, cell-based, PC12, CRE-LacZ reporter, unstimulated (AID 1145); conditions: no forskolin, luminescence, 4.5 h, higher = more signal, called active from +8 up or from −8 down
[15] = CREB reporter modulators under forskolin, primary screen, cell-based, PC12, CRE-LacZ reporter, forskolin-stimulated (AID 1146); conditions: luminescence, 4.5 h, higher = more signal, called active from +8 up or from −8 down;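 also: PC12 cells with 6xCRE LacZ reporter stimulated by forskolin 10 µM; beta-galactosidase reporter signal reflecting CREB driven transcription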
[16] = biological target: Streptavidin (Streptomyces avidinii) (UniProt P22629); assay: streptavidin binders on small-molecule microarray, primary screen, artefact control for SMM compound annotation, biophysical, 635/667 nm fluorescence (AID 1147); conditions: streptavidin binding, higher = more signal;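 also: signal reflects streptavidin binding to arrayed compounds as a control protein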
Chain of Streptavidin (Streptomyces avidinii) (P22629 whole entry, looked up): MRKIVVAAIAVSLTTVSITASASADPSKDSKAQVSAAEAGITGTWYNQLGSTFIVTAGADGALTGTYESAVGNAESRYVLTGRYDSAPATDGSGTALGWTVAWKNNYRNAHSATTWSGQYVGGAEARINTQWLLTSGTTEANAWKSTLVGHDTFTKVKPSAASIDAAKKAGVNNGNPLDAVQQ

[17] = small-molecule binders of probe aInhba, primary screen, biochemical, small-molecule microarray, 635/667 nm fluorescence (AID 1148); conditions: higher = more signal;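 also: score merges 667nm spot fluorescence with signal-to-noise for antibody binding to printed compounds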
[18] = biological target: Torsin-1A (Homo sapiens) (UniProt O14656); assay: torsin A binders from cell lysate, primary screen, small-molecule microarray, wild-type, 635/667 nm (AID 1149); conditions: COS7 hTOR1A-WT lysate, 635 nm fluorescence, higher = more signal
Chain of Torsin-1A (Homo sapiens) (O14656 whole entry, looked up): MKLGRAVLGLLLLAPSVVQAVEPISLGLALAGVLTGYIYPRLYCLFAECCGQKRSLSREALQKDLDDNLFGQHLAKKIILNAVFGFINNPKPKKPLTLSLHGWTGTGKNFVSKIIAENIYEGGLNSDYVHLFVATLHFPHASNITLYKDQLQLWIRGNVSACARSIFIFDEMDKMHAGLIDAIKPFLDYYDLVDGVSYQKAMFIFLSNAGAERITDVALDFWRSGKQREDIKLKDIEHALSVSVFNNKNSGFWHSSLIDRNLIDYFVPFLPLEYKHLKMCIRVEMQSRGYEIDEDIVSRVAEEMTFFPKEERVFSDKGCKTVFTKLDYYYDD

[19] = biological target: Torsin-1A (Homo sapiens) (UniProt O14656); assay: small-molecule binders of mutant TOR1A in lysate, primary screen, cell lysate, small-molecule microarray, COS7 lysate, 635/667 nm fluorescence (AID 1150); conditions: COS7 hTOR1A mutant lysate, 635 nm fluorescence, higher = more signal;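 also: score pools 667 nm emission and signal to noise measuring lysate protein binding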
[20] = tested on: Sonic hedgehog protein (Shh); assay: small-molecule binders of Shh protein, primary screen, biochemical, small-molecule microarray, 635/667 nm fluorescence (AID 1151); conditions: small-molecule microarray binding, 635 nm fluorescence; higher = more signal;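 also: Shh protein binding to compounds spotted on small-molecule microarray slides; score combines spot fluorescence intensity with signal-to-noise across triplicate slides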

| Compound | composite z-score [1] | composite z-score [2] | composite z-score [3] | composite z-score [4] | composite z-score [5] | composite z-score [6] | z-score [7] | composite z-score [8] | composite z-score [9] | z-score [10] | composite z-score [11] | z-score [12] | z-score [13] | z-score [14] | z-score [15] | composite z-score [16] | composite z-score [17] | composite z-score [18] | composite z-score [19] | composite z-score [20] |
| --- | --- | --- | --- | --- | --- | --- | --- | --- | --- | --- | --- | --- | --- | --- | --- | --- | --- | --- | --- | --- |
| CCOC(=O)C1=CC[C@@H](c2ccccc2)N(S(=O)(=O)c2ccc(C)cc2)[C@H]1c1ccc(CC)cc1 | 1.09 | 1.18 | 0.761 | 0.966 | 0.352 | 0.286 | 2.58 | 0.245 | 0.758 | 1.46 (inactive) | 0.074 | -3.08 (inactive) | 1.17 (inactive) | 0.136 (inactive) | 0.0268 (inactive) | 1.13 | 0.0018 | 0.567 | 0.359 | -0.737 |
| CC(=O)NCCCC[C@@H]1NC(=O)[C@H]2C[C@@H](C(=O)NCCCCCNC(=O)CS)[C@@H](c3ccc(O)cc3)N2C1=O | 2.12 | -0.15 | 0.167 | -0.355 | 0.769 | 0.424 | 0.139 | -0.272 | -0.0796 | -2.56 (inactive) | 0.0736 | -0.47 (inactive) | -0.589 (inactive) | -0.122 (inactive) | -0.112 (inactive) | -0.502 | 0.0391 | 0.261 | -0.711 | 0.468 |
| COc1ccc([Si](C)(C)[C@H]2[C@H](CCn3cc([C@H](O)c4ccccc4)nn3)O[C@@]3(C(=O)N(C)c4ccccc43)[C@@H]2C)cc1 | -0.0799 | 0.0391 | 0.254 | -1.37 | 0.862 | 0.322 | 1.65 | 1.23 | -0.0898 | -0.0548 (inactive) | -0.319 | -3.31 (inactive) | -0.573 (inactive) | 2.69 (inactive) | -1.28 (inactive) | -0.814 | -0.0221 | -0.71 | -0.193 | 1.36 |
| O=c1cccc(-c2ccccc2Cl)o1 | 0.0166 | 0.461 | 0.678 | -0.0231 | 0.0968 | -0.488 | -0.556 | 0.0182 | -0.0467 | 0.294 (inactive) | -0.196 | -0.759 (inactive) | 0.387 (inactive) | 0.285 (inactive) | 0.556 (inactive) | 0.423 | 0.115 | 0.64 | 0.112 | 0.322 |
| C=C(/C(=C/C[C@H](OC(=O)c1ccncc1)c1ccc(OCCO)cc1)c1cc(C(=O)OC)ccc1OC)C(C)C | 0.785 | 1 | 0.359 | 0.821 | 0.789 | 0.494 | -0.228 | 0.546 | 0.681 | -0.357 (inactive) | -0.0134 | -3.91 (inactive) | -0.518 (inactive) | 3.9 (inactive) | -0.359 (inactive) | 1.23 | -0.016 | -0.511 | 0.284 | 0.711 |
| O=C1OCC=C[C@H]2OC34C=CCN(Cn5nnc6ccccc65)C(=O)[C@H]3N(CCCCCO)C(=O)[C@@H]4[C@@H]12 (stereo not given in full) | 0.181 | -0.185 | -0.34 | -0.566 | -0.997 | -0.846 | -1.47 | -0.992 | 1.25 | 0.365 (inactive) | 0.238 | -0.17 (inactive) | -1.03 (inactive) | -0.623 (inactive) | -0.29 (inactive) | -0.573 | -0.348 | -0.884 | -1.08 | -0.502 |
| O=C(O)[C@@]1(CCS(=O)(=O)c2ccccc2)N=C(c2ccc(OCCCO)cc2)O[C@H]1c1ccccc1 | 2.65 | 0.23 | 0.264 | 0.993 | 0.265 | -0.761 | 0.175 | -0.387 | 0.763 | -1.56 (inactive) | -0.111 | -0.798 (inactive) | 0.0288 (inactive) | -0.23 (inactive) | -0.324 (inactive) | 1.34 | 0.102 | 1.43 | 1.79 | -0.338 |
| COc1cc2c(cc1O)C=[N+](Cc1cc3c(cc1Br)OCO3)CC2 | -0.954 | -1.07 | -0.626 | -2.07 | -0.174 | -0.659 | -0.784 | -0.553 | 0.248 | 0.807 (inactive) | -0.234 | -2.14 (inactive) | -0.304 (inactive) | -0.671 (inactive) | 0.945 (inactive) | -1.88 | -0.154 | -0.39 | -0.945 | -0.216 |
| CCOC(=O)C[C@H]1[C@H](OC(=O)c2ccc(C(=O)c3ccccc3)cc2)[C@@H](NC(=O)c2ccccc2)c2cc(OCCCO)ccc2N1C(=O)c1ccccc1 | 0.0654 | 0.321 | 0.775 | 0.704 | 0.64 | 0.752 | 0.697 | 0.802 | 0.405 | 0.685 (inactive) | 0.261 | -0.622 (inactive) | -0.948 (inactive) | -0.346 (inactive) | 1.13 (inactive) | 0.512 | 0.0541 | 0.138 | 0.628 | 0.907 |
| COc1ccc([C@H]2C[C@H]3C(I)=C[C@@H]2C(=O)[C@]32CO2)cc1 | -0.608 | -0.658 | -0.449 | -0.193 | 0.762 | 1.14 | 1.1 | 0.983 | 0.24 | -0.303 (inactive) | -0.149 | -0.307 (inactive) | -0.125 (inactive) | 5.38 (inactive) | -1.6 (inactive) | 1.25 | -0.152 | -0.067 | -0.126 | 0.817 |
